From PubChem BioAssay
The source made the active and inactive calls. Unless noted, how the calls were made is not given here.

Assays:
[1] = tested on: Wnt5a (protein binding on small-molecule microarray); test: small molecules binding Wnt5a protein – biophysical, small-molecule microarray, 635/667 nm fluorescence, primary screen (AID 1142); conditions: 635 nm fluorescence, higher = more signal;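 further: fluorescence read at 667 nm with signal to noise per printed feature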
[2] = ATP-based viability of Huh7 replicon cells – cell-based, CellTiter-Glo luminescence, basal, 48 h, cytotoxicity control for HCV replication inhibitor project, primary screen (AID 1143); conditions: higher = more signal, called active from +8 up or from −8 down;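 further: Huh7 hepatoma cells carrying a hepatitis C replication reporter with no stimulus; test concentration not given here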
[3] = Pseudomonas biofilm growth suppression – PAO1 strain, BacTiter-Glo luminescence, LB-PBS, primary screen (AID 1144); conditions: P. aeruginosa PAO1 biofilm, 12 h, higher = more signal
[4] = basal CRE-LacZ reporter activity in PC12 – cell-based, unstimulated, primary screen (AID 1145); conditions: no forskolin, luminescence, 4.5 h, higher = more signal, called active from +8 up or from −8 down
[5] = forskolin-driven CRE-LacZ activity in PC12 – cell-based, CRE-LacZ reporter, forskolin-stimulated, primary screen (AID 1146); conditions: luminescence, 4.5 h, higher = more signal, called active from +8 up or from −8 down;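 further: PC12 cells with 6xCRE LacZ reporter stimulated by forskolin 10 µM; beta-galactosidase reporter signal reflecting CREB driven transcription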
[6] = target: Streptavidin (Streptomyces avidinii) (UniProt P22629); test: compounds binding control protein streptavidin – biophysical, small-molecule microarray, 635/667 nm fluorescence, artefact control for SMM compound annotation, primary screen (AID 1147); conditions: higher = more signal;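 further: signal reflects streptavidin binding to arrayed compounds as a control protein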
Streptavidin (Streptomyces avidinii), sequence (P22629 whole entry, looked up): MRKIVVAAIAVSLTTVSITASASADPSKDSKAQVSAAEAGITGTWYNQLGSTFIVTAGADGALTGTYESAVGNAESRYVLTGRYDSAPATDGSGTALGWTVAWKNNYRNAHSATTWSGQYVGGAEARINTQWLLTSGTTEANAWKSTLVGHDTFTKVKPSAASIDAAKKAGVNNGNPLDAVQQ

[7] = probe aInhba binding on compound microarray – biochemical, small-molecule microarray, 635/667 nm fluorescence, primary screen (AID 1148); conditions: higher = more signal;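 further: score merges 667nm spot fluorescence with signal-to-noise for antibody binding to printed compounds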
Torsin-1A (Homo sapiens) [8] = target: Torsin-1A (Homo sapiens) (UniProt O14656); test: TOR1A wild-type binding on microarray – cell lysate, small-molecule microarray, lysate, 635/667 nm, primary screen (AID 1149); conditions: COS7 hTOR1A-WT lysate, 635 nm fluorescence, higher = more signal
Torsin-1A (Homo sapiens), sequence (O14656 whole entry, looked up): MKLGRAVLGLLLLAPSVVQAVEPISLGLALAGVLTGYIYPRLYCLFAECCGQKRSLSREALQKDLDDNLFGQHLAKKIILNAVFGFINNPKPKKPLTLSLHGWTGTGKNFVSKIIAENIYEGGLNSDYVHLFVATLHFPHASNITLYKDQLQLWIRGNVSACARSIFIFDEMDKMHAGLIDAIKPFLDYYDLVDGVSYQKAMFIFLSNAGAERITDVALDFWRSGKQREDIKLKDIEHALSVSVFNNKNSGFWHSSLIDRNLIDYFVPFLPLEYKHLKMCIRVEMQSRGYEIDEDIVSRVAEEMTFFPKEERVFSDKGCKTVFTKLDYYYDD

Torsin-1A (Homo sapiens) [9] = target: Torsin-1A (Homo sapiens) (UniProt O14656); test: torsin A mutant lysate binding on microarrays – cell lysate, small-molecule microarray, COS7 lysate, 635/667 nm fluorescence, primary screen (AID 1150); conditions: COS7 hTOR1A mutant lysate, 635 nm fluorescence, higher = more signal;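 further: score pools 667 nm emission and signal to noise measuring lysate protein binding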
[10] = tested on: Sonic hedgehog protein (Shh); test: Sonic hedgehog microarray binding compounds – biochemical, small-molecule microarray, 635/667 nm fluorescence, primary screen (AID 1151); conditions: 635 nm fluorescence, higher = more signal;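 further: Shh protein binding to compounds spotted on small-molecule microarray slides; score combines spot fluorescence intensity with signal-to-noise across triplicate slides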
[11] = optical density shifts of acrAB sulA E. coli – strain DRC41, OD650, 48 h, E. coli filamentation inducer project, primary screen (AID 1152); conditions: higher = more signal, called active from +8 up or from −8 down;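 further: E. coli MC1000 strain DRC41 lacking acrAB efflux pump and sulA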
[12] = probe aLefty1 binding on compound microarray – biochemical, small-molecule microarray, 635/667 nm fluorescence, primary screen (AID 1153); conditions: higher = more signal;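 further: score merges spot fluorescence with signal-to-noise ratio from the scanned slide images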
[13] = plasmodial surface anion channel blockers, osmotic lysis – cell-based, P. falciparum Indochina, OD700, 1 h, primary screen (AID 1154); conditions: P. falciparum Indochina infected RBC osmotic lysis, higher = more signal, called active from +8 up or from −8 down
[14] = plasmodial surface anion channel blockers, osmotic lysis – cell-based, P. falciparum Indochina, OD700, 2 h, primary screen (AID 1155);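 further: lysis reports solute entry through the parasite surface anion channel PSAC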; conditions: P. falciparum Indochina infected erythrocytes, higher = more signal, called active from +8 up or from −8 down
[15] = changes in parasitized red cell lysis, either direction – P. falciparum Indochina, OD700, 3 h, PSAC antagonist project, primary screen (AID 1156); conditions: P. falciparum-infected erythrocytes, osmotic lysis, higher = more signal, called active from +8 up or from −8 down
[16] = plasmodial surface anion channel blockers, osmotic lysis – cell-based, P. falciparum Indochina, OD700, 18 h, primary screen (AID 1157); conditions: P. falciparum Indochina infected erythrocytes, osmotic lysis OD700, 18 h; higher = more signal, called active from +8 up or from −8 down
[17] = S6 kinase pathway phospho-S6 level changes – cell-based, A549, cytoblot, luminescence, serum-stimulated, primary screen (AID 1158); conditions: 5 h, higher = more signal;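 further: serum-stimulated A549 lung adenocarcinoma cells; signal is phosphorylated S6 detected by cytoblot immunostaining with HRP secondary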
[18] = target: NADPH oxidase 2 (Homo sapiens) (UniProt P04839); test: compounds shifting NOX2 Amplex Red fluorescence – cell-based, HEK293-NOX2, PMA-stimulated, NOX inhibitor project, primary screen (AID 1159); conditions: 45 min, higher = more signal, called active from +8 up or from −8 down; further: test concentration not given here
NADPH oxidase 2 (Homo sapiens), sequence (P04839 whole entry, looked up): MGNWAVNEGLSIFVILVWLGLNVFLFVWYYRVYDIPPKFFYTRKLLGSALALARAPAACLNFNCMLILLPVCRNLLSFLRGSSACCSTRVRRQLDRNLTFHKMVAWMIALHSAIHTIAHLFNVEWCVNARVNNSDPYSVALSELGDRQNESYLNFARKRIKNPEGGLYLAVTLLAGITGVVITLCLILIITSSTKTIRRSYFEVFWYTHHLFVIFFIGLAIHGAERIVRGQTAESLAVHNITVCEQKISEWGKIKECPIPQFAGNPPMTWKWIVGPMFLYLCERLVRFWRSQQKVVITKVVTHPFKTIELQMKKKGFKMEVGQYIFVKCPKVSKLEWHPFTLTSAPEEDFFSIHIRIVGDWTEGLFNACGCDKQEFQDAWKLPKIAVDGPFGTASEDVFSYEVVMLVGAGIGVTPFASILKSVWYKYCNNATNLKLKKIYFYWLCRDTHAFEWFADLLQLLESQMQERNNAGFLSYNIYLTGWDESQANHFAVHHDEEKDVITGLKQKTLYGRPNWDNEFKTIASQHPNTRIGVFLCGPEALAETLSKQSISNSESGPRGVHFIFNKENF

[19] = target: NADPH oxidase 4 (Homo sapiens) (UniProt Q9NPH5); test: compounds shifting NOX4 Amplex Red fluorescence – cell-based, HEK293-NOX4, tetracycline-induced, NOX inhibitor project, primary screen (AID 1160); conditions: HEK293-NOX4, Amplex Red H2O2 fluorescence, 45 min; higher = more signal, called active from +8 up or from −8 down
NADPH oxidase 4 (Homo sapiens), sequence (Q9NPH5 whole entry, looked up): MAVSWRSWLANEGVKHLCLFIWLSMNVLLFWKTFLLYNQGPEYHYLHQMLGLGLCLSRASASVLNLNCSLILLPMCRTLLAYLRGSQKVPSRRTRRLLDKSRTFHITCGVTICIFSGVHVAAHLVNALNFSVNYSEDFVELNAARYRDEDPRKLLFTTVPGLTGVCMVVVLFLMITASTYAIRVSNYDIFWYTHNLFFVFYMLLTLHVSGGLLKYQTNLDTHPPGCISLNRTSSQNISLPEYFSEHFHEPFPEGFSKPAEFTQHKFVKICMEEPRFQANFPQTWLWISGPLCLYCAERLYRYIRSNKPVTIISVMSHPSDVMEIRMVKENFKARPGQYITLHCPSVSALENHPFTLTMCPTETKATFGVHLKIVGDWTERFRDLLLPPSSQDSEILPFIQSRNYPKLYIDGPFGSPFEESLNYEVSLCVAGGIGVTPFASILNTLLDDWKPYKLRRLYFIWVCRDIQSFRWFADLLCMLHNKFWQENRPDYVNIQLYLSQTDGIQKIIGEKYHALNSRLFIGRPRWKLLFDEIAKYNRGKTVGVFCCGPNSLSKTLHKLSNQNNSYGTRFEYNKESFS

[20] = target: NADPH oxidase 5 (Homo sapiens) (UniProt Q96PH1); test: compounds shifting NOX5 Amplex Red fluorescence – cell-based, HEK293-NOX5, NOX inhibitor project, primary screen (AID 1161); conditions: HEK293-NOX5, ionomycin, 45 min, higher = more signal
NADPH oxidase 5 (Homo sapiens), sequence (Q96PH1 whole entry, looked up): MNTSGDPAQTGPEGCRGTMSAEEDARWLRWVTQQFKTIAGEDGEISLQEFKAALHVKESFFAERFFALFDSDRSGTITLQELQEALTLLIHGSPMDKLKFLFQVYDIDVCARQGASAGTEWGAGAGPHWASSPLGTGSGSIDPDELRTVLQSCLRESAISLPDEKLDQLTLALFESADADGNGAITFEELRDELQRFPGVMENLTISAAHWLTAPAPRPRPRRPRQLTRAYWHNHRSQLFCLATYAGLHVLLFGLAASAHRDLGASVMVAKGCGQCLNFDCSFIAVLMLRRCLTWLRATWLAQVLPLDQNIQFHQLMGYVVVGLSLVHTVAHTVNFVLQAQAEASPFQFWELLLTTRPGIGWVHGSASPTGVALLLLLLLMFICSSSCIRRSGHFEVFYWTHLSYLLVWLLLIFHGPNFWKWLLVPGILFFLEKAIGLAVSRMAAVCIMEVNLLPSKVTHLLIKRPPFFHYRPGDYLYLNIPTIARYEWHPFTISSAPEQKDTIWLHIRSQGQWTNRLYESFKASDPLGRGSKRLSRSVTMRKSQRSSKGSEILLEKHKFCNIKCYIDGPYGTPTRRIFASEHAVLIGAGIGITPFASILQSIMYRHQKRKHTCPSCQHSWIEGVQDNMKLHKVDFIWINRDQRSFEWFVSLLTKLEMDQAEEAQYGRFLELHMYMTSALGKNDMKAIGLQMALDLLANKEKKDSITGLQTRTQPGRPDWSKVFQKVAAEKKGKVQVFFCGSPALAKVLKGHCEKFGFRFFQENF

Structure (SMILES)	composite z-score [1]	z-score [2]	z-score [3]	z-score [4]	z-score [5]	composite z-score [6]	composite z-score [7]	composite z-score (Torsin-1A (Homo sapiens) [8])	composite z-score (Torsin-1A (Homo sapiens) [9])	composite z-score [10]	z-score [11]	composite z-score [12]	z-score [13]	z-score [14]	z-score [15]	z-score [16]	z-score [17]	z-score [18]	z-score [19]	z-score [20]
C=CCN1C(=O)[C@]2(O[C@H](CCn3cc([C@H](O)c4ccccc4)nn3)[C@@H]([Si](C)(C)c3ccc(OC)cc3)[C@@H]2C)c2cc(N3CCC3=O)ccc21	0.979	-4.37 (inactive)	-0.549 (inactive)	2.37 (inactive)	-0.229 (inactive)	-0.0806	0.481	0.279	0.398	2.08	0.894 (inactive)	0.188	3.76 (inactive)	1.05 (inactive)	2.62 (inactive)	0.721 (inactive)	2.02	0.632 (inactive)	-0.709 (inactive)	-1.74
C=CC[C@]1(C(=O)NCCCOC)N=C(c2ccc(OCCCO)cc2)O[C@H]1c1ccccc1CN=[N+]=[N-]	1.11	-1.34 (inactive)	0.162 (inactive)	1.49 (inactive)	-1.41 (inactive)	0.828	0.149	0.883	0.749	-0.0138	-0.653 (inactive)	0.443	13.6 (active)	1.21 (inactive)	1.37 (inactive)	0.424 (inactive)	-0.102	0.324 (inactive)	0.649 (inactive)	-0.973
CCCCCN1CC=CC23O[C@@H]4C=CCCOC(=O)C4[C@H]2C(=O)N(CCCCCO)[C@@H]3C1=O (stereo not given in full)	-0.619	0.477 (inactive)	-0.978 (inactive)	-0.895 (inactive)	-0.443 (inactive)	-0.729	-0.157	1.82	0.843	0.225	1.09 (inactive)	-0.0984	1.73 (inactive)	1.1 (inactive)	2.68 (inactive)	0.575 (inactive)	0.708	1.36 (inactive)	0.228 (inactive)	1.32
C=CCOC(=O)[C@H]1[C@@H]2C(=O)O[C@@H](c3ccccc3)[C@@H](c3ccccc3)N2[C@@H](c2ccc(OCCOC(=O)[C@@H]3C[C@@H]4C(=O)N[C@@H](CC(C)C)C(=O)N4[C@@H]3c3ccc(O)cc3)cc2)[C@]12C(=O)Nc1ccccc12	0.384	-1.37 (inactive)	-1.04 (inactive)	-0.541 (inactive)	0.0707 (inactive)	0.359	0.0442	0.941	0.95	2.08	0.204 (inactive)	0.439	3.03 (inactive)	1.3 (inactive)	4.45 (inactive)	1.04 (inactive)	-0.197	1.63 (inactive)	1.18 (inactive)	1.49
O=C(c1ccccc1)N1C(=O)[C@@]2(Cc3ccccc31)N=C(c1ccc(OCCCO)cc1)O[C@H]2c1ccccc1	0.54	-4.44 (inactive)	0.849 (inactive)	1.11 (inactive)	1.28 (inactive)	0.353	0.346	0.388	1.01	1.27	-0.632 (inactive)	0.554	14.6 (active)	2.37 (inactive)	3.04 (inactive)	1.03 (inactive)	-0.256	-0.595 (inactive)	-0.0485 (inactive)	-1.74
CCCCCN1CC=CC23O[C@@H]4/C=C\CCC(C)OC(=O)C4[C@H]2C(=O)N(C(C)CO)[C@@H]3C1=O (stereo not given in full)	-0.105	0.28 (inactive)	-0.818 (inactive)	-1.17 (inactive)	-0.672 (inactive)	-0.659	-0.0933	-1.11	-0.742	1.09	0.585 (inactive)	0.0077	0.901 (inactive)	-0.356 (inactive)	0.847 (inactive)	0.355 (inactive)	-0.0749	0.642 (inactive)	-0.2 (inactive)	1.84
NC(=O)[C@@H]1[C@H]2C(=O)O[C@H](c3ccccc3)[C@H](c3ccccc3)N2[C@H](c2ccc(O)cc2)[C@@]12C(=O)Nc1ccccc12	-0.766	-4.14 (inactive)	-0.609 (inactive)	-0.491 (inactive)	0.276 (inactive)	-0.99	-0.152	-2.99	-2.06	0.154	0.428 (inactive)	0.157	1.19 (inactive)	-0.619 (inactive)	-0.267 (inactive)	-2.21 (inactive)	1.57	-1.93 (inactive)	-1.13 (inactive)	-0.42
O=C1C2C=CC(C(O)c3cc(C(F)(F)F)cc(C(F)(F)F)c3)N(n3cnnc3)C2C(=O)N1Cc1ccccc1 (stereo not given)	-0.484	-1.34 (inactive)	-1.12 (inactive)	0.089 (inactive)	0.753 (inactive)	0.0422	-0.0719	-0.808	-0.0144	-0.755	-0.546 (inactive)	0.197	1.56 (inactive)	1.11 (inactive)	1.69 (inactive)	0.833 (inactive)	-0.241	-0.497 (inactive)	-0.889 (inactive)	-0.379
C=CCNC(=O)[C@@H]1[C@H]2C(=O)O[C@H](c3ccccc3)[C@H](c3ccccc3)N2[C@H](c2ccccc2OCCO)[C@@]12C(=O)N(C(=O)OCCOC)c1ccccc12	0.562	-4.46 (inactive)	1.23 (inactive)	0.204 (inactive)	-0.768 (inactive)	0.209	-0.0259	0.226	0.603	2.17	-0.91 (inactive)	0.238	2.92 (inactive)	1.24 (inactive)	-0.693 (inactive)	1.05 (inactive)	-0.458	1.88 (inactive)	-0.691 (inactive)	-0.1
O=C1N(Cc2ccccc2)c2ccccc2[C@@H]2OC(c3ccc(OCCCO)cc3)=N[C@]12CCS(=O)(=O)c1ccccc1	0.443	-2.24 (inactive)	-0.19 (inactive)	3.13 (inactive)	-0.406 (inactive)	0.209	-0.0719	0.216	0.726	0.695	-0.355 (inactive)	0.387	24.7 (active)	13.3 (active)	1.79 (inactive)	1.57 (inactive)	0.0582	0.22 (inactive)	1.32 (inactive)	1.96
CC(C)(C)OC(=O)CC[C@]1(C(=O)N2CCOCC2)N=C(c2ccc(OCCCO)cc2)O[C@H]1c1ccccc1N=[N+]=[N-]	0.846	-0.884 (inactive)	1.17 (inactive)	1.31 (inactive)	-1.4 (inactive)	1.42	0.236	0.64	1.7	-0.371	1.52 (inactive)	0.171	33 (active)	31.2 (active)	1.75 (inactive)	2.8 (inactive)	-0.435	-1.71 (inactive)	-0.279 (inactive)	-1.94
COC(=O)[C@H](Cc1ccccc1)N[C@@H](/C=C/C1CC1)[C@H](O)Cc1ccccc1	1.2	-0.389 (inactive)	0.186 (inactive)	1.31 (inactive)	0.15 (inactive)	0.648	-0.231	0.324	0.341	-0.21	0.0327 (inactive)	-0.239	0.738 (inactive)	0.229 (inactive)	-0.592 (inactive)	0.428 (inactive)	-0.162	0.42 (inactive)	-0.135 (inactive)	-1.41
[N-]=[N+]=Nc1ccccc1[C@H]1OC(c2ccc(OCCCO)cc2)=N[C@@]1(CCS(=O)(=O)c1ccccc1)C(=O)NCC(O)CO (stereo not given in full)	0.751	-1.46 (inactive)	0.732 (inactive)	0.848 (inactive)	-0.249 (inactive)	1.29	0.15	1.26	0.774	-1.02	-0.562 (inactive)	0.0919	29.7 (active)	28.2 (active)	1.72 (inactive)	2.09 (inactive)	-0.235	1.09 (inactive)	-0.0647 (inactive)	-1.07
C=C(COC)C(=O)CC[C@@H](OC(C)=O)c1ccc(CO)o1	0.111	0.622 (inactive)	-0.238 (inactive)	0.363 (inactive)	0.283 (inactive)	-0.374	0.138	0.463	1.06	2.14	0.0488 (inactive)	0.0371	0.116 (inactive)	-0.47 (inactive)	0.195 (inactive)	-0.38 (inactive)	-0.142	0.663 (inactive)	0.0844 (inactive)	0.46
CCOC(=O)C[C@H]1[C@H](OC(=O)c2ccc(-c3ccccc3)cc2)[C@@H](NC(=O)Cc2ccc(OC)cc2)c2cc(OCCCO)ccc2N1C(=O)c1ccccc1	0.118	-1.02 (inactive)	0.338 (inactive)	-0.505 (inactive)	-0.15 (inactive)	-0.0322	-0.0645	-0.36	0.023	0.265	-0.539 (inactive)	0.206	1.84 (inactive)	-0.259 (inactive)	0.438 (inactive)	0.285 (inactive)	1.3	-1.43 (inactive)	-1.72 (inactive)	-0.795
CC(C)C(=C=CC[C@@H](O)c1ccc(OCCO)cc1)C[C@@H](O)c1ccccn1	0.207	-0.661 (inactive)	0.205 (inactive)	0.145 (inactive)	1.4 (inactive)	0.0453	-0.231	0.75	0.205	2.26	-0.197 (inactive)	-0.101	6.54 (inactive)	0.977 (inactive)	0.166 (inactive)	0.479 (inactive)	-0.652	0.0116 (inactive)	0.26 (inactive)	-0.124
C=CC[C@@]1(C(=O)NCCN2CCOCC2)N=C(c2ccc(OCCCO)cc2)O[C@@H]1c1ccccc1N=[N+]=[N-]	0.298	-1.56 (inactive)	0.45 (inactive)	0.185 (inactive)	-0.461 (inactive)	0.236	-0.0093	-0.0075	0.416	-0.203	0.301 (inactive)	0.144	31.2 (active)	31.8 (active)	2.48 (inactive)	2.95 (inactive)	-0.291	-1.67 (inactive)	0.0137 (inactive)	-1.73
